Screening results deposited in PubChem by National Center for Advancing Translational Sciences (NCATS).
Shown are actives, neighbours in structure and some others; about 3.2% of the full set was active somewhere.
Tau fibril ThT: blocks human tau fibril formation measured by thioflavin T; P10636; recombinant tau K18 P301L, heparin-induced fibrillization, ThT fluorescence; Potency, µM (series often up to 57.4 µM), for the others: top-dose activity, negative = inhibition, actives largely listed as inhibitors; hit rate 2.1% among 270,000; AID 1460; note: potency is the fitted concentration of half-maximal effect; % is set by controls: 0 for no effect and ±100 for the full control effect; nearly all actives have a fitted effect of over 55% in size
Target sequence (P10636 561-689 P618L limits assumed): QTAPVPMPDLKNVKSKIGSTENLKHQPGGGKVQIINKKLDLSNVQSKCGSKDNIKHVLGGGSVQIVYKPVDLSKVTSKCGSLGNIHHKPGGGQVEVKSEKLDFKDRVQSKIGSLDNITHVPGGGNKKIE
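Heparin-induced (20 uM) aggregation of recombinant human K18 P301L tau, 15 uM unlabeled with 0.24 uM labeled, pH 7 acetate buffer, 6 hr at 37 C with compound. Fibrils quantified by 30 uM ThT fluorescence after 1 hr ambient incubation.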
LMNA splice mod: modulators of lamin A splicing | HeLa LMNA splicing GFP/RFP minigene ratio, 48 h | hit rate 0.01% among 200,000 | Potency, µM (doses to about 46.1 µM), for the others: at the top dose ratio change, negative = inhibition, usual class: inhibitors | AID 1487; active = well fitted inhibition curve with a large enough effect in the signal ratio, with a control signal flat, not every such curve was filed as active; inconclusive = small, poorly fitted or top-dose-only effect, or effect the other way, or a change in a side signal; the % refers to the signal ratio; note: potency is the fitted concentration of half-maximal effect; % is set by controls: 0 for no effect and ±100 for the full control effect
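S3 HeLa cells stably expressing lamin A-EGFP splicing minigene plus DsRed2, 600 cells/well, 48 h compound exposure at 37C. Laser-scanning cytometry; analysed as GFP (500-530 nm)/RFP (575-640 nm) total intensity ratio; 0.5% DMSO vehicle.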
Tau FP inhib: inhibitors of human tau fibril formation. P10636. K18 P301L tau heparin fibrillization, Alexa594 FP, 6 h. Potency, µM (doses to about 57.7 µM), inactives show top-dose activity, negative = inhibition, actives largely listed as inhibitors. hit rate 0.39% among 280,000. AID 1468; note: potency is the fitted concentration of half-maximal effect; % is set by controls: 0 for no effect and ±100 for the full control effect; nearly all actives have a fitted effect of over 55% in size
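Steps: dispense K18 P301L tau (15 uM plus 0.24 uM Alexa 594 tracer, final) in pH 7 sodium acetate; add compound; add heparin (20 uM final); incubate 6 hr, 37 C; add ThT (30 uM final); after 1 hr ambient, read FP.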
Tau fluor cs: counter-screen for tau fibril formation inhibitors; hit rate 0.93% among 280,000; Potency, µM (titrated, usually from 57.7 µM), inactives show at the highest dose activity change, negative = decrease; tau K18 P301L Alexa594 fluorescence, heparin fibrillization; note: potency is the fitted concentration of half-maximal effect; % is set by controls: 0 for no effect and ±100 for the full control effect; nearly all actives have a fitted effect of over 55% in size
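Human tau K18 P301L (15 uM unlabeled, 0.24 uM Alexa 594-labeled) in 100 mM sodium acetate pH 7 with 20 uM heparin, 6 hr at 37 C. ThT 30 uM added, 1 hr ambient; Alexa 594 FP and total fluorescence read at 555/632 nm.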
CBFb-RUNX1 inh: CBF-beta/RUNX1 interaction disruption; Q01196+Q13951; AlphaScreen CBFb-His/RUNX1-biotin binding, biochemical; Potency, µM (titrated, usually from 59.8 µM), inactives show top-dose activity, negative = inhibition, usual class: inhibitors; AID 1477; 230,000 tested, under 10 active; note: % of control where 0% means no effect
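AlphaScreen proximity signal reports loss of binding between His-tagged CBF-beta and biotin-labelled RUNX1, each at 30 nM. Proteins are pre-associated for 20 minutes, compounds added for 15 minutes, then beads for 90 minutes, all at ambient temperature.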
KDM4E inh: JMJD2E (human) inhibition. JMJD2E catalytic domain, FDH-coupled NADH fluorescence (FDH is formaldehyde dehydrogenase). Potency, µM (doses to about 57.1 µM), for the others: top-dose activity change, negative = inhibition, actives largely listed as inhibitors. hit rate 1.6% among 230,000; active = well fitted inhibition curve with a large enough effect, not every such curve was filed as active; inconclusive = small, poorly fitted or top-dose-only effect, or another doubt; inactive = no such curve, though single readings can be large or run the other way;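 note: potency is the fitted concentration of half-maximal effect; 0% = wells with enzyme and -100% = buffer wells without enzyme; nearly all actives have a fitted effect of over 50% in size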
Target sequence (B2RXH2 1-337 limits assumed): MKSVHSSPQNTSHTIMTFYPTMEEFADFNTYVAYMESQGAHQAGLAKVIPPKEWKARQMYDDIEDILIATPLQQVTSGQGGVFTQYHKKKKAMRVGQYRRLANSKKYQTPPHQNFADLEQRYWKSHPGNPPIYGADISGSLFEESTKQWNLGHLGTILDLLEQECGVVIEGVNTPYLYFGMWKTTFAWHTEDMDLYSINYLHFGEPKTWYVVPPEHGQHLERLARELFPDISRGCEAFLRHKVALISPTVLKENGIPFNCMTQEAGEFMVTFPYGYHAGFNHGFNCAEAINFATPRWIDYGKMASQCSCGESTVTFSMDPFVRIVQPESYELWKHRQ
* marks the source's active call; other numbers are inactive results; ! = a repeat was not active; [ ] = remark or other dose. Unless noted, calls come from the whole dose curve; as a rule, active = well fitted curve in the direction sought with a large enough effect; inconclusive = small, poorly fitted or top-dose-only effect, or another doubt; inactive = no such curve, though single readings can be large; an effect the other way counts as inactive or inconclusive.

Results for Cc1ccc(C(=O)/C=C/c2cn(CN3CCN(C)CC3)c3ccccc23)cc1 ?
Tau fibril ThT: inconclusive; LMNA splice mod: inconclusive; Tau FP inhib: -9%; Tau fluor cs: 14µM*[quencher]; CBFb-RUNX1 inh: 11%; KDM4E inh: inconclusive

What do the screens show for `O=C(OCc1cc(=O)n2nc(-c3cccs3)sc2n1)c1ccccc1Cl`?
Tau fibril ThT: inconclusive; LMNA splice mod: 9%[46 µM]; Tau FP inhib: -1%; Tau fluor cs: -9%

What do the screens show for `COc1ccc(CNC(=O)c2cc3cc(C)ccc3n2C)cc1`?
Tau fibril ThT: -10%; LMNA splice mod: inconclusive; Tau FP inhib: -2%; Tau fluor cs: -9%

Results for COc1cccc(-c2nc(SCC(=O)NCc3ccco3)c3c(=O)n(C)c(=O)n(C)c3n2)c1 ?
Tau fibril ThT: -9%; LMNA splice mod: -19%[46 µM]; Tau FP inhib: -7%; Tau fluor cs: -9%

How did CCOC(=O)c1ccc(CC(=O)c2ccc(O)c(O)c2O)o1 do in these assays?
Tau fibril ThT: 16µM*; Tau FP inhib: 22µM*; Tau fluor cs: inconclusive; KDM4E inh: 3.2µM*

What do the screens show for `COc1ccc(-c2ccc3ccccc3n2)cc1`?
Tau fibril ThT: -13%; LMNA splice mod: 14%[46 µM]; Tau FP inhib: 4%; Tau fluor cs: 3%; CBFb-RUNX1 inh: 15%; KDM4E inh: inconclusive

Results for Nc1ccccc1N=c1ssnc1Cl ?
Tau fibril ThT: 22µM*; Tau FP inhib: inconclusive; Tau fluor cs: -30%; CBFb-RUNX1 inh: 16%; KDM4E inh: inconclusive

What do the screens show for `N/N=C(\Cc1cscn1)c1ccc(O)cc1O`?
Tau fibril ThT: inconclusive; Tau FP inhib: -2%; Tau fluor cs: -28%; CBFb-RUNX1 inh: -3%; KDM4E inh: -23%

How did COc1ccc2c(c1)CCc1cc(C(=O)N3CCN(c4ccc(N5CCOCC5)nn4)CC3)sc1-2 do in these assays?
Tau fibril ThT: 8.9µM*; LMNA splice mod: inconclusive; Tau FP inhib: inconclusive; Tau fluor cs: -24%; CBFb-RUNX1 inh: -15%; KDM4E inh: inconclusive

How did COc1cc(OC)c(NC(=S)Nc2cc(Cl)cc(Cl)c2)cc1Cl do in these assays?
Tau fibril ThT: inconclusive; LMNA splice mod: inconclusive; Tau FP inhib: 3%; Tau fluor cs: 25µM*[quencher]; CBFb-RUNX1 inh: -2%; KDM4E inh: -1%

What do the screens show for `Cc1ccc2ccc(C(Nc3cccc(C(F)(F)F)c3)c3cccnc3)c(O)c2n1` (stereo unspecified)?
Tau fibril ThT: inconclusive; LMNA splice mod: inconclusive; Tau FP inhib: 6%; Tau fluor cs: -7%; CBFb-RUNX1 inh: -19%; KDM4E inh: inconclusive

Results for CN(C)c1ccc(-n2cc3c(=O)n(C)c(=O)n(C)c3c2)cc1 ?
Tau fibril ThT: 2.8µM*; LMNA splice mod: 12%; Tau FP inhib: 3%; Tau fluor cs: -20%; CBFb-RUNX1 inh: -19%; KDM4E inh: inconclusive

What do the screens show for `COc1ccccc1CNC(=O)c1cc2c(-c3ccc(Cl)cc3)nn(C)c2s1`?
Tau fibril ThT: 1%; Tau FP inhib: inconclusive; Tau fluor cs: inconclusive

What do the screens show for `N#Cc1c(N2CCCC2)nc(N)c2c(N)nc(N3CCCC3)cc12`?
Tau fibril ThT: inconclusive; LMNA splice mod: -3%; Tau FP inhib: 11%; Tau fluor cs: 13µM*[quencher]; CBFb-RUNX1 inh: inconclusive; KDM4E inh: inconclusive

How did COc1ccc(C2C(=O)c3ccccc3C2=O)cc1 do in these assays?
Tau fibril ThT: inconclusive; LMNA splice mod: inconclusive; Tau FP inhib: inconclusive; Tau fluor cs: -14%; CBFb-RUNX1 inh: 6%; KDM4E inh: -4%

How did CCN(CCCCO)c1nc(C)nc2c1c(C)c(C)n2-c1c(C)cc(C)cc1C do in these assays?
CBFb-RUNX1 inh: 3%

How did O=C1c2ccccc2C(=O)C1c1ccc2ccccc2n1 do in these assays?
Tau fibril ThT: 2.2µM*; LMNA splice mod: -10%; Tau FP inhib: 2%; Tau fluor cs: -5%; CBFb-RUNX1 inh: 9%; KDM4E inh: 5%

How did COc1cccc(C(=O)/C=C/Nc2cc(C)ccc2O)c1 do in these assays?
Tau fibril ThT: 3.5µM*; LMNA splice mod: -20%; Tau FP inhib: 6%; Tau fluor cs: 16µM*[quencher]; CBFb-RUNX1 inh: 4%; KDM4E inh: inconclusive

How did COc1ccc(/C=C/C=C2\N=C(SC)SC2=O)cc1 do in these assays?
Tau fibril ThT: 4µM*; LMNA splice mod: -11%; Tau FP inhib: inconclusive; Tau fluor cs: -29%; CBFb-RUNX1 inh: 0%; KDM4E inh: 0%

How did COc1ccc(OC)c(NC(=S)N(CCc2c(C)[nH]c3ccc(C)cc23)Cc2cccs2)c1 do in these assays?
Tau fibril ThT: -15%; LMNA splice mod: inconclusive; Tau FP inhib: 13%; Tau fluor cs: 8.9µM*[quencher]; CBFb-RUNX1 inh: -20%[2.36 µM]; KDM4E inh: 10%

How did Cc1cc(OC(=O)c2c(C)cc(O)cc2O)cc(O)c1C(=O)O do in these assays?
Tau fibril ThT: -12%; Tau FP inhib: 0%; Tau fluor cs: -13%; CBFb-RUNX1 inh: -3%; KDM4E inh: -7%

Results for O=C(c1ccc2c(c1)N(Cc1cccc(Cl)c1)C(=O)c1ccccc1S2(=O)=O)N1CCN(Cc2ccccc2)CC1 ?
Tau fibril ThT: 13%; LMNA splice mod: inconclusive; Tau FP inhib: -6%; Tau fluor cs: -6%

What do the screens show for `O=C(O)c1ccc2cccnc2n1`?
Tau fibril ThT: -17%; LMNA splice mod: inconclusive; Tau FP inhib: -4%; Tau fluor cs: -6%; CBFb-RUNX1 inh: -3%; KDM4E inh: 22µM*

What do the screens show for `COc1ccccc1NC(=O)C1=C(C)Nc2ncnn2C1c1cccn1C` (stereo unspecified)?
Tau fibril ThT: 9%; LMNA splice mod: -19%[46 µM]; Tau FP inhib: -7%; Tau fluor cs: 0%

Results for Cc1cc(C(=O)O)ccc1N/C=C1\CCCC(C)C1=O (stereo unspecified) ?
Tau fibril ThT: -15%; LMNA splice mod: -1%; Tau FP inhib: 2%; Tau fluor cs: -5%; CBFb-RUNX1 inh: -2%; KDM4E inh: -5%

How did CCOC(=O)c1sc2nc3c(SCC(=O)O)cc(C(=O)c4cc(F)ccc4O)cn3c(=O)c2c1C do in these assays?
Tau fibril ThT: 13µM*; LMNA splice mod: -3%; Tau FP inhib: -9%; Tau fluor cs: -10%; CBFb-RUNX1 inh: inconclusive; KDM4E inh: inconclusive

How did CCCc1nn2c(N)c(/C=C3\C=Nc4ccccc43)c(=O)nc2s1 do in these assays?
Tau fibril ThT: 8.9µM*; LMNA splice mod: inconclusive; Tau FP inhib: -10%; Tau fluor cs: inconclusive; CBFb-RUNX1 inh: -7%; KDM4E inh: -2%

Results for CCCCOc1ccc(C2c3c(oc4ccccc4c3=O)C(=O)N2c2nc(C)c(C(=O)OCC)s2)cc1OC (stereo unspecified) ?
Tau fibril ThT: -11%; Tau FP inhib: 4%; Tau fluor cs: -10%
